We go through 16 molecules from PubChem BioAssay.

The nature of assay [1]: A549 cell viability effects, profiling panel, calcein-AM fluorescence, 48 h, basal (AID 1162). As to conditions: higher = more signal.
A short description of assay [2]: adipocyte viability effects, profiling panel, cell-based, 3T3-L1 adipocytes, calcein-AM fluorescence, 48 h, basal (AID 1163). As to conditions: 3T3-L1 adipocytes viability, higher = more signal.
Assay [3] in a line: HepG2 cell viability effects, profiling panel, calcein-AM fluorescence, 48 h, basal (AID 1164). As to conditions: higher = more signal.
Assay [4] in a line: MM1S cell viability effects, profiling panel, calcein-AM fluorescence, 48 h, basal (AID 1165).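 Further: viability of MM1S multiple myeloma cells under basal unstimulated conditions.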 The conditions noted are these: higher = more signal.
Assay [5] is described as follows: basal RPMI8226 viability, no added stimulus, profiling panel, cell-based, calcein-AM fluorescence, 48 h, PK04 Diversity Set (AID 1166).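 Further: cells grown under basal conditions without added stimulus.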 The conditions noted are these: RPMI8226 myeloma viability, higher = more signal.
Assay [6] in a line: basal HepG2 mitochondrial membrane potential changes, profiling panel, cell-based, JC-1 fluorescence, 24 h, 100 nL compound (AID 1167). The conditions noted are these: higher = more signal.
A short description of assay [7]: basal 3T3-L1 adipocyte mitochondrial potential changes, profiling panel, cell-based, JC-1 fluorescence, 3T3-L1 adipocytes, 24 h, 100 nL compound (AID 1168). The conditions noted are these: JC-1 mitochondrial fluorescence, higher = more signal, called active from +8 up or from −8 down.
The nature of assay [8]: basal RPMI8226 mitochondrial membrane potential changes, profiling panel, cell-based, JC-1 fluorescence, 24 h, 100 nL compound (AID 1169). The conditions noted are these: RPMI8226 myeloma, JC-1 mitochondrial potential fluorescence, higher = more signal.
Assay [9] can be described thus: basal MM1S mitochondrial membrane potential changes, profiling panel, cell-based, JC-1 fluorescence, 24 h, 100 nL compound (AID 1170). As to conditions: higher = more signal.
Assay [10] in a line: A549 lung cancer cell viability effects, profiling panel, resazurin fluorescence, 24 h, PK04 Diversity Set (AID 1171). As to conditions: higher = more signal, called active from +8 up or from −8 down.

Active and inactive are the calls of the source.
Further: test concentration not given here.

In the case of `CC(C)(C)N1C(=O)[C@H]2[C@H]3[C@H](O)[C@H](O)CC(=NOC[C@@H](O)COCc4ccco4)[C@@H]3CC[C@H]2C1=O`, the z-score is -0.535 in assay [1]; 0.935 in assay [2]; -0.274 in assay [3]; 0.268 in assay [4]; -1.63 in [5]; -1.12 in assay [6]. The z-score in assay [7] is -0.243 (inactive); in assay [8] it was 0.431; in assay [9], 0.325; in [10], -0.0978 (inactive).
For the molecule `CC(C)=CCCC(C)=CCON=C1C[C@@H](O)[C@@H](O)[C@@H]2[C@@H]3C(=O)N(Cc4ccc5c(c4)OCO5)C(=O)[C@@H]3CC[C@H]12`, the z-score in assay [1] was -0.0007; in assay [2] it was 0.0614; in assay [3] it was -0.579; in assay [4], -2.32; in assay [5] it was -1.31; in [6], -0.214. The z-score is -0.412 (inactive) in assay [7], -0.655 in assay [8], -0.488 in assay [9] and -0.0045 (inactive) in [10].
Regarding `CCOC(=O)NN=C1C[C@@H](O)[C@@H](O)[C@@H]2[C@@H]3C(=O)N(C[C@@H]4CCCO4)C(=O)[C@@H]3CC[C@H]12`, the z-score in assay [1] is -0.0295; in assay [2] it was 0.127; in assay [3], -1.17; in assay [4], -0.0085; in assay [5] it was 0.121; in assay [6], -0.686. The z-score in assay [7] was -0.408 (inactive); in assay [8], -0.38; in [9], -0.229; in assay [10] it was 0.159 (inactive).
Regarding `CCN1C(=O)[C@H]2[C@@H]3C(=CC[C@H]2C1=O)C(=O)[C@H]1O[C@H]1[C@H]3O`, the z-score was -0.163 in [1]; 0.634 in assay [2]; -0.929 in [3]; -3.04 in [4]; -3.9 in assay [5]; -2.06 in assay [6]. For the same molecule, the z-score in assay [7] is 0.772 (inactive); in assay [8], -0.991; in assay [9] it was -2.82; in assay [10], -1.17 (inactive).
Take `CC(CCN1CCc2nc(-c3ccccc3)c(-c3ccccc3)cc2C1)=NO[C@H](C)c1cn([C@H](CO)Cc2ccccc2)nn1`: the z-score in assay [1] is 0.75; in assay [2], 0.23; in [3], 0.603; in assay [4], -1.31; in assay [5] it was 0.163; in assay [6], 2.57. Besides, the z-score was -1.49 (inactive) in [7], 1.02 in [8], 0.428 in assay [9] and -0.167 (inactive) in [10].
As for `C=CC[C@@H]1C=C[C@H](ON=C(C)CCN2CCCc3nc(C)c(C)cc32)[C@@H](CO)O1`, the z-score in assay [1] was 0.226; in assay [2] it was -0.0137; in assay [3], 0.0526; in assay [4], -2.03; in [5] it was -1.06; in assay [6] it was -0.276. The z-score was 0.0489 (inactive) in [7], -0.989 in assay [8], -0.455 in assay [9] and -0.246 (inactive) in [10].
Consider `CON=C(C)CCC(=O)OC[C@H]1O[C@H](C#Cc2ccccc2)C=C[C@@H]1Oc1ccc(C)cc1`, for which the z-score in assay [1] was -0.631; in assay [2], 0.0995; in assay [3], -3.1; in assay [4], -2.99; in [5], -3.96; in [6], -0.712. In addition, the z-score was -0.73 (inactive) in [7], -0.5 in assay [8], -0.373 in assay [9] and 0.216 (inactive) in assay [10].
Turning to `CC(C)=CCCC(C)=CCON=C1C[C@@H](O)[C@@H](O)[C@@H]2[C@@H]3C(=O)N(Cc4ccc5c(c4)OCO5)C(=O)[C@@H]3CC[C@@H]12`, the z-score in assay [1] is -0.0221; in [2] it was 0.603; in [3], -0.53; in [4], -0.788; in assay [5] it was -0.327; in assay [6], -0.0991. For the same molecule, the z-score in assay [7] is 0.581 (inactive); in assay [8] it was 0.0988; in [9], -0.909; in [10] it was 0.25 (inactive).
As to `CC(C)[C@@H](OCc1ccccc1)[C@H](C)C=NOC[C@@H](O)[C@H]1O[C@@H]2OC(C)(C)O[C@@H]2[C@H]1O`, the z-score in assay [1] is -0.205; in assay [2] it was -0.132; in assay [3], -0.292; in assay [4], 0.592; in assay [5], 0.322; in assay [6] it was -0.719. For the same molecule, the z-score in assay [7] is -1.58 (inactive); in assay [8], 0.13; in assay [9], 0.461; in assay [10] it was -0.665 (inactive).
On to `CC(C)[C@@H](OCc1ccccc1)[C@H](C)CON=C1[C@H]2CCn3c(=O)n(-c4ccccc4)c(=O)n3[C@H]2[C@H](O)[C@@H]2O[C@H]12`, for which the z-score in assay [1] was -0.27; in assay [2], -0.104; in assay [3], -1.31; in assay [4] it was -2.72; in [5], -2.22; in assay [6], -2.12. In addition, the z-score is 0.197 (inactive) in [7], -0.654 in assay [8], -0.375 in assay [9] and -1 (inactive) in [10].
With `O=C1C[C@H](c2ccccc2)[C@H](c2ccc(Br)cc2)O1`, the z-score in assay [1] is 1.43; in assay [2], 0.172; in assay [3] it was -0.0656; in [4], 0.342; in [5] it was 1.08; in assay [6], 1.19. In addition, the z-score is 0.268 (inactive) in [7], 0.563 in assay [8], 0.891 in assay [9] and -0.317 (inactive) in [10].
For the molecule `CO[C@@H](C1CCCCC1)[C@@H](C)[C@H](OCc1cccc(Br)c1)[C@@H](C)CO`, the z-score in [1] was -2.34; in assay [2] it was -0.348; in assay [3] it was -2.22; in assay [4] it was -3.02; in assay [5] it was -4.04; in assay [6], -4.59. In addition, the z-score was 0.408 (inactive) in [7], -1.11 in assay [8], -0.184 in assay [9] and -1.21 (inactive) in assay [10].
On to `CC(=O)OC[C@H]1O[C@H](CC=NO[C@@H](C)c2cn([C@H](CO)Cc3ccccc3)nn2)C=C[C@@H]1OC(C)=O`, for which the z-score was -1.04 in assay [1]; -0.0628 in assay [2]; -0.453 in [3]; 0.548 in [4]; -0.812 in [5]; -0.174 in [6]. Also, the z-score was -0.538 (inactive) in [7], 0.15 in [8], -0.76 in assay [9] and 0.095 (inactive) in assay [10].
`CCN1C(=O)[C@H]2[C@H]3[C@H](O)[C@H](O)CC(=NO[C@@H]4O[C@H](CO)[C@@H](O)[C@H](O)[C@H]4O)[C@H]3CC[C@H]2C1=O`: the z-score in assay [1] was 0.212; in assay [2], -0.158; in assay [3] it was 0.298; in assay [4], -0.0327; in [5] it was -0.982; in [6], -0.68. In addition, the z-score is -1.21 (inactive) in assay [7], 0.0397 in assay [8], 0.652 in [9] and 0.14 (inactive) in [10].
As to `C[C@@H]1CC[C@H]2C(=O)O[C@@H](COc3ccc(C(C)(C)C)cc3)CN2[C@H]1c1ccc(Br)cc1`, the z-score is 0.255 in assay [1]; -0.076 in [2]; 0.0944 in [3]; -1.26 in [4]; -0.794 in [5]; -1.31 in [6]. The z-score was -1.16 (inactive) in assay [7], -0.16 in assay [8], 0.455 in assay [9] and 1.71 (inactive) in assay [10].
With `COC(=O)[C@@H]1CC[C@H](C)[C@@H](c2ccc(Br)cc2)N1C[C@@H](O)CN=[N+]=[N-]`, the z-score in assay [1] was -0.618; in assay [2], 0.379; in [3], -0.494; in [4] it was -0.682; in assay [5] it was -1.4; in assay [6], 0.462. Moreover, the z-score in assay [7] is 0.866 (inactive); in assay [8], 0.65; in assay [9], -0.553; in [10], 0.0136 (inactive).
